Assay results reported in PubChem BioAssay (NCATS).
Inconclusive results are not listed. A number with no mark means an inactive call. The source made the active and inactive calls. The call rests on the fitted dose curve; in most records, active means well fitted curve in the direction sought with a large enough effect; inconclusive means small, poorly fitted or top-dose-only effect, or another doubt; inactive means no such curve, though single readings can be large; an effect the other way counts as inactive or inconclusive.

Test: qHTS of pediatric cancer cell lines to identify multiple opportunities for drug repurposing: Primary screen for RD cells (AID 1347104); further: nearly all actives have a fitted effect of over 55% in size;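 on activity change, negative = cytotoxic: plate controls were DMSO for no effect and bortezomib for full effect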
Conditions: RD rhabdomyosarcoma viability, CellTiter-Glo luminescence, 48 h; series mostly up to 46 µM; activity change, negative = cytotoxic: at the top concentration
Procedure, shortened: (§1)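 Viability was measured as metabolically active cells after 48 hours of treatment, read by CellTiter-Glo luminescence. Compounds were tested at multiple final concentrations, giving concentration-response curves.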
Potency means the concentration at half of the fitted maximal effect.

SMILES	activity change, negative = cytotoxic	Potency
CCOC(=O)O[C@]1(C(=O)OCCl)CC[C@H]2[C@@H]3CCC4=CC(=O)C=C[C@]4(C)[C@H]3[C@@H](O)C[C@@]21C	9.21%	
C[C@H]1C[C@H](O)c2ccsc2S1(=O)=O	17.4%	
CCN(CC)CC(=O)Oc1ccc(NC(C)=O)cc1	11.3%	
COC(=O)c1cc(Cl)c(NC(C)=O)cc1OC	14.2%	
C[N+]1(C)CCC(OC(=O)C(O)(c2ccccc2)C2CCCC2)C1 (stereo not drawn)	5.06%	
CCOC(=O)C(O)c1ccccc1 (stereo not drawn)	8.63%	
CCN1CCCC1CN (stereo not drawn)	-0.0068%	
Cc1cc2nc3ccc(=[N+](C)C)cc-3sc2cc1N		4.73 µM (active)
CCOC(=O)OCC/C(SC(=O)OCC)=C(\C)N(C=O)Cc1cnc(C)nc1N	1.06%	
CCN(CC)CCN	-0.609%	
CC(C)(C)c1nnc(NS(=O)(=O)c2ccccc2)s1	19.4%	
CC(C)C(=O)Nc1cccc(C(F)(F)F)c1	12.7%	
CC(C)NCCCC1(C(N)=O)c2ccccc2-c2ccccc21	4.71%	
Oc1ccccc1-c1nnco1	9.85%	
CN=C(N)NC(=O)Nc1c(C)cccc1C	14.1%	
Cc1cc(=O)oc2cc(O[C@@H]3SC[C@@H](O)[C@H](O)[C@H]3O)ccc12	16.1%	
CN1C(=O)c2ccccc2C1=O	9.31% [at 92.7 µM]	
CCN1CCN(C(=O)N[C@@H](C(=O)N[C@@H]2C(=O)N3[C@@H]2SC(C)(C)[C@H]3C(=O)O)c2ccccc2)C(=O)C1=O	11.2%	
O=C(C1CCCCC1)N1CC(=O)N2CCCc3ccccc3C2C1 (stereo not drawn)	11%	

Test: qHTS of pediatric cancer cell lines to identify multiple opportunities for drug repurposing: Primary screen for MG 63 (6-TG R) cells (AID 1347105); further: nearly all actives have a fitted effect of over 50% in size; on activity change, negative = cytotoxic: on the % scale 0 is the no-effect control and ±100 the full control effect
Conditions: MG 63 (6-TG R) viability, CellTiter-Glo, 48 h; series mostly up to 46 µM; activity change, negative = cytotoxic: at the top concentration
Procedure, shortened: as §1

SMILES	activity change, negative = cytotoxic	Potency
Cc1onc(-c2c(Cl)cccc2Cl)c1C(=O)Cl	-11.9%	
CCOC(=O)Oc1ccc(CCNC(=O)[C@H](CCSC)NC(C)=O)cc1OC(=O)OCC	-0.765%	
O=[N+]([O-])c1nccn1CO[C@@H](CO)[C@H](O)CO	25.8%	
NS(=O)(=O)c1ccc(N2CCCCS2(=O)=O)cc1	-15.4%	
O=C(O)CCC(=O)OC[C@@H](NC(=O)C(Cl)Cl)[C@H](O)c1ccc([N+](=O)[O-])cc1	1.45%	
CC(=O)c1ccc(O)c(C(N)=O)c1	-17.1%	
O=C1c2ccccc2CCc2ccccc21	-17.4%	
CCOC(=O)c1ccc(NC(=O)CN2CCCCC2)cc1	-17.5%	
Cc1c(F)cc2c(=O)c(C(=O)O)cn3c2c1CCC3C (stereo not drawn)	38.8%	
CC(C)(C)NCC(O)COc1ccccc1OCC1CCCO1 (stereo not drawn)	10.2%	
Cc1ccc(O)cc1	-5.71%	
CCCCC(CC)CNC(=O)CC(C)OC(=O)CCC(=O)O (stereo not drawn)	-15.5%	
CCN(CC)CC(=O)OCC(=O)[C@@]1(O)CC[C@H]2[C@@H]3CCC4=CC(=O)CC[C@]4(C)[C@H]3[C@@H](O)C[C@@]21C	10.1%	
OCCCc1ccccc1	-18.9%	
O=C(CCCCC(=O)Nc1c(I)cc(I)c(C(=O)O)c1I)Nc1c(I)cc(I)c(C(=O)O)c1I	-0.0418%	
Cc1cccc(OCC(O)CNC(C)(C)C)c1C (stereo not drawn)	-14.3%	
Cc1ccc(C(=O)C(=O)O)cc1C	-12.5%	
CC(=O)Nc1c(I)c(NC(C)=O)c(I)c(C(=O)O)c1I	-6.85%	
CC(C)(Oc1ccc(Cl)cc1)C(=O)OCCCOC(=O)C(C)(C)Oc1ccc(Cl)cc1	-4.7%	
O=C(CO)[C@@H](O)[C@H](O)[C@@H](O)CO	-23.3%	

SMILES	activity change, negative = cytotoxic	Potency
CCOC(=O)O[C@]1(C(=O)OCCl)CC[C@H]2[C@@H]3CCC4=CC(=O)C=C[C@]4(C)[C@H]3[C@@H](O)C[C@@]21C	-7.57%	
C[C@H]1C[C@H](O)c2ccsc2S1(=O)=O	-14.6%	
CCN(CC)CC(=O)Oc1ccc(NC(C)=O)cc1	-10.7%	
COC(=O)c1cc(Cl)c(NC(C)=O)cc1OC	-11.7%	
C[N+]1(C)CCC(OC(=O)C(O)(c2ccccc2)C2CCCC2)C1 (stereo not drawn)	-20.4%	
CCOC(=O)C(O)c1ccccc1 (stereo not drawn)	-9.34%	
CCN1CCCC1CN (stereo not drawn)	-25.6%	
Cc1cc2nc3ccc(=[N+](C)C)cc-3sc2cc1N		13.3 µM (active)
CCOC(=O)OCC/C(SC(=O)OCC)=C(\C)N(C=O)Cc1cnc(C)nc1N	-28.1%	
CCN(CC)CCN	-17.7%	
CC(C)(C)c1nnc(NS(=O)(=O)c2ccccc2)s1	-1.03%	
CC(C)C(=O)Nc1cccc(C(F)(F)F)c1	6.26%	
CC(C)NCCCC1(C(N)=O)c2ccccc2-c2ccccc21	-7.67%	
Oc1ccccc1-c1nnco1	-13.9%	
CN=C(N)NC(=O)Nc1c(C)cccc1C	0.12%	
Cc1cc(=O)oc2cc(O[C@@H]3SC[C@@H](O)[C@H](O)[C@H]3O)ccc12	-9.56%	
CN1C(=O)c2ccccc2C1=O	-21.6% [at 92.7 µM]	
CCN1CCN(C(=O)N[C@@H](C(=O)N[C@@H]2C(=O)N3[C@@H]2SC(C)(C)[C@H]3C(=O)O)c2ccccc2)C(=O)C1=O	7.28%	
O=C(C1CCCCC1)N1CC(=O)N2CCCc3ccccc3C2C1 (stereo not drawn)	-4.78%	
